Results published in article PMC9911399, “Two distinct binding modes provide the RNA-binding protein RbFox with extraordinary sequence specificity”.
Changes are numbered by the printed parent chain; changes in the protein carry UniProt numbers. In all, about 16,000 sequences were measured (“ka relative to ugcaugu”: median about 0.096, highest 2% from about 0.35 on). What follows is part of a selection rich in the highest values, with near analogues and random picks from the rest.

T1: RBFOX1 RRM RbFoxmut (Fox-RRM*) (Homo sapiens, UniProt Q9NWB1 109-208, R118D;E147R;N151S;E152T)
T1 sequence: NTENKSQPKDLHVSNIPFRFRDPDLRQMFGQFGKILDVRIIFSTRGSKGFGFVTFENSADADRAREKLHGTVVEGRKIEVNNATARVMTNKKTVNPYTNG

B1: AAGUUAU (DNA:RNA)
RNA: GGGAGACCGGAAUUCAGAUUGUCCAAGUUAUUUAAAUCCCGUCGUAGCCACCA
DNA 1: CAATCTGAATTCCGGTCTCCC
DNA 2: TGGTGGCTACGACGGGATT
B2: GUUUCAU (DNA:RNA)
RNA: B1 RNA with A25G, A26U, G27U, U29C
DNA 1: CAATCTGAATTCCGGTCTCCC
DNA 2: TGGTGGCTACGACGGGATT
B3: UAGCAGU (DNA:RNA)
RNA: B1 RNA with A25U, U28C, U29A, A30G
DNA 1: CAATCTGAATTCCGGTCTCCC
DNA 2: TGGTGGCTACGACGGGATT
B4: CGUACCU (DNA:RNA)
RNA: B1 RNA with A25C, A26G, G27U, U28A, U29C, A30C
DNA 1: CAATCTGAATTCCGGTCTCCC
DNA 2: TGGTGGCTACGACGGGATT
B5: AGCAUGG (DNA:RNA)
RNA: B1 RNA with A26G, G27C, U28A, A30G, U31G
DNA 1: CAATCTGAATTCCGGTCTCCC
DNA 2: TGGTGGCTACGACGGGATT
B6: UAGCAUA (DNA:RNA)
RNA: B1 RNA with A25U, U28C, U29A, A30U, U31A
DNA 1: CAATCTGAATTCCGGTCTCCC
DNA 2: TGGTGGCTACGACGGGATT
B7: AUGUUGG (DNA:RNA)
RNA: B1 RNA with A26U, A30G, U31G
DNA 1: CAATCTGAATTCCGGTCTCCC
DNA 2: TGGTGGCTACGACGGGATT
B8: AGAUGGU (DNA:RNA)
RNA: B1 RNA with A26G, G27A, U29G, A30G
DNA 1: CAATCTGAATTCCGGTCTCCC
DNA 2: TGGTGGCTACGACGGGATT
B9: AUGGUUG (DNA:RNA)
RNA: B1 RNA with A26U, U28G, A30U, U31G
DNA 1: CAATCTGAATTCCGGTCTCCC
DNA 2: TGGTGGCTACGACGGGATT
B10: UAGCAUG (DNA:RNA)
RNA: B1 RNA with A25U, U28C, U29A, A30U, U31G
DNA 1: CAATCTGAATTCCGGTCTCCC
DNA 2: TGGTGGCTACGACGGGATT
B11: AGCAUAU (DNA:RNA)
RNA: B1 RNA with A26G, G27C, U28A
DNA 1: CAATCTGAATTCCGGTCTCCC
DNA 2: TGGTGGCTACGACGGGATT
B12: AGCAUGU (DNA:RNA)
RNA: B1 RNA with A26G, G27C, U28A, A30G
DNA 1: CAATCTGAATTCCGGTCTCCC
DNA 2: TGGTGGCTACGACGGGATT
B13: AGCCAUG (DNA:RNA)
RNA: B1 RNA with A26G, G27C, U28C, U29A, A30U, U31G
DNA 1: CAATCTGAATTCCGGTCTCCC
DNA 2: TGGTGGCTACGACGGGATT
B14: ACCAUGG (DNA:RNA)
RNA: B1 RNA with A26C, G27C, U28A, A30G, U31G
DNA 1: CAATCTGAATTCCGGTCTCCC
DNA 2: TGGTGGCTACGACGGGATT
B15: AGCAUUG (DNA:RNA)
RNA: B1 RNA with A26G, G27C, U28A, A30U, U31G
DNA 1: CAATCTGAATTCCGGTCTCCC
DNA 2: TGGTGGCTACGACGGGATT
B16: UAGCAUC (DNA:RNA)
RNA: B1 RNA with A25U, U28C, U29A, A30U, U31C
DNA 1: CAATCTGAATTCCGGTCTCCC
DNA 2: TGGTGGCTACGACGGGATT
B17: AUUCCUA (DNA:RNA)
RNA: B1 RNA with A26U, G27U, U28C, U29C, A30U, U31A
DNA 1: CAATCTGAATTCCGGTCTCCC
DNA 2: TGGTGGCTACGACGGGATT
B18: ACGGGGG (DNA:RNA)
RNA: B1 RNA with A26C, U28G, U29G, A30G, U31G
DNA 1: CAATCTGAATTCCGGTCTCCC
DNA 2: TGGTGGCTACGACGGGATT
B19: UCCUCGU (DNA:RNA)
RNA: B1 RNA with A25U, A26C, G27C, U29C, A30G
DNA 1: CAATCTGAATTCCGGTCTCCC
DNA 2: TGGTGGCTACGACGGGATT
B20: GUACUCA (DNA:RNA)
RNA: B1 RNA with A25G, A26U, G27A, U28C, A30C, U31A
DNA 1: CAATCTGAATTCCGGTCTCCC
DNA 2: TGGTGGCTACGACGGGATT
B21: CACUACA (DNA:RNA)
RNA: B1 RNA with A25C, G27C, U29A, A30C, U31A
DNA 1: CAATCTGAATTCCGGTCTCCC
DNA 2: TGGTGGCTACGACGGGATT
B22: UUAGGGA (DNA:RNA)
RNA: GGGAGACCGGAAUUCAGAUUGUCCUUAGGGAUUAAAUCCCGUCGUAGCCACCA
DNA 1: CAATCTGAATTCCGGTCTCCC
DNA 2: TGGTGGCTACGACGGGATT
B23: AGCCGCU (DNA:RNA)
RNA: B1 RNA with A26G, G27C, U28C, U29G, A30C
DNA 1: CAATCTGAATTCCGGTCTCCC
DNA 2: TGGTGGCTACGACGGGATT
B24: GCUCAAC (DNA:RNA)
RNA: B1 RNA with A25G, A26C, G27U, U28C, U29A, U31C
DNA 1: CAATCTGAATTCCGGTCTCCC
DNA 2: TGGTGGCTACGACGGGATT
B25: UCGCGAA (DNA:RNA)
RNA: B22 RNA with U26C, A27G, G28C, G30A
DNA 1: CAATCTGAATTCCGGTCTCCC
DNA 2: TGGTGGCTACGACGGGATT
B26: UGACUUG (DNA:RNA)
RNA: B22 RNA with U26G, G28C, G29U, G30U, A31G
DNA 1: CAATCTGAATTCCGGTCTCCC
DNA 2: TGGTGGCTACGACGGGATT
B27: AUCCGCU (DNA:RNA)
RNA: B1 RNA with A26U, G27C, U28C, U29G, A30C
DNA 1: CAATCTGAATTCCGGTCTCCC
DNA 2: TGGTGGCTACGACGGGATT
B28: AAGCAUC (DNA:RNA)
RNA: B1 RNA with U28C, U29A, A30U, U31C
DNA 1: CAATCTGAATTCCGGTCTCCC
DNA 2: TGGTGGCTACGACGGGATT
B29: AAGCAUG (DNA:RNA)
RNA: B1 RNA with U28C, U29A, A30U, U31G
DNA 1: CAATCTGAATTCCGGTCTCCC
DNA 2: TGGTGGCTACGACGGGATT
B30: AAGCAUA (DNA:RNA)
RNA: B1 RNA with U28C, U29A, A30U, U31A
DNA 1: CAATCTGAATTCCGGTCTCCC
DNA 2: TGGTGGCTACGACGGGATT
B31: GCAUGCA (DNA:RNA)
RNA: B22 RNA with U25G, U26C, G28U, G30C
DNA 1: CAATCTGAATTCCGGTCTCCC
DNA 2: TGGTGGCTACGACGGGATT
B32: GCAUUAA (DNA:RNA)
RNA: B1 RNA with A25G, A26C, G27A, U31A
DNA 1: CAATCTGAATTCCGGTCTCCC
DNA 2: TGGTGGCTACGACGGGATT
B33: CGAUGCA (DNA:RNA)
RNA: B22 RNA with U25C, U26G, G28U, G30C
DNA 1: CAATCTGAATTCCGGTCTCCC
DNA 2: TGGTGGCTACGACGGGATT
B34: GAUUGCA (DNA:RNA)
RNA: B1 RNA with A25G, G27U, U29G, A30C, U31A
DNA 1: CAATCTGAATTCCGGTCTCCC
DNA 2: TGGTGGCTACGACGGGATT
B35: CCAUGCC (DNA:RNA)
RNA: B22 RNA with U25C, U26C, G28U, G30C, A31C
DNA 1: CAATCTGAATTCCGGTCTCCC
DNA 2: TGGTGGCTACGACGGGATT
B36: GCAUCCC (DNA:RNA)
RNA: B1 RNA with A25G, A26C, G27A, U29C, A30C, U31C
DNA 1: CAATCTGAATTCCGGTCTCCC
DNA 2: TGGTGGCTACGACGGGATT
B37: ACAUGCG (DNA:RNA)
RNA: B1 RNA with A26C, G27A, U29G, A30C, U31G
DNA 1: CAATCTGAATTCCGGTCTCCC
DNA 2: TGGTGGCTACGACGGGATT
B38: GAAUGCA (DNA:RNA)
RNA: B22 RNA with U25G, U26A, G28U, G30C
DNA 1: CAATCTGAATTCCGGTCTCCC
DNA 2: TGGTGGCTACGACGGGATT
B39: GCAUGCG (DNA:RNA)
RNA: B22 RNA with U25G, U26C, G28U, G30C, A31G
DNA 1: CAATCTGAATTCCGGTCTCCC
DNA 2: TGGTGGCTACGACGGGATT
B40: GUCCGCA (DNA:RNA)
RNA: B22 RNA with U25G, A27C, G28C, G30C
DNA 1: CAATCTGAATTCCGGTCTCCC
DNA 2: TGGTGGCTACGACGGGATT
B41: GCCUGCC (DNA:RNA)
RNA: B1 RNA with A25G, A26C, G27C, U29G, A30C, U31C
DNA 1: CAATCTGAATTCCGGTCTCCC
DNA 2: TGGTGGCTACGACGGGATT
B42: GCAUGCC (DNA:RNA)
RNA: B22 RNA with U25G, U26C, G28U, G30C, A31C
DNA 1: CAATCTGAATTCCGGTCTCCC
DNA 2: TGGTGGCTACGACGGGATT

Each binder was assayed against T1, RBFOX1 RRM RbFoxmut (Fox-RRM*) (assay: EMSA; HiTS-Eq, 1 nM pool, 10 min; buffer printed only for the single-RNA assays: 10 mM Tris pH 7.5, 150 mM NaCl, 3.4 mM EDTA, 0.001% NP-40, 30 C). Conditions: tags: His6 N-terminal (pET28a); label: 5' 32P.
Procedure, shortened: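 A pool of RNA with 7 randomized nucleotides, 5′-radiolabelled and with DNA-annealed flanks, was equilibrated at 1 nM for 10 min in 50 µL with purified RbFox RRM, wild type or mutant, across increasing protein concentrations. Free RNA was separated by 8% native PAGE, excised, reverse-transcribed, barcoded by PCR and sequenced. Relative association constants were obtained from read-count changes of each RNA species versus the control reaction and normalised to the cognate motif.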

Binder | binding signal
B1 | 0.118 KA relative to UGCAUGU
B2 | 0.132 KA relative to UGCAUGU
B3 | 0.0735 KA relative to UGCAUGU
B4 | 0.099 KA relative to UGCAUGU
B5 | 0.538 KA relative to UGCAUGU
B6 | 0.0997 KA relative to UGCAUGU
B7 | 0.123 KA relative to UGCAUGU
B8 | 0.117 KA relative to UGCAUGU
B9 | 0.48 KA relative to UGCAUGU
B10 | 0.819 KA relative to UGCAUGU
B11 | 0.133 KA relative to UGCAUGU
B12 | 0.713 KA relative to UGCAUGU
B13 | 0.163 KA relative to UGCAUGU
B14 | 0.0839 KA relative to UGCAUGU
B15 | 0.2 KA relative to UGCAUGU
B16 | 0.266 KA relative to UGCAUGU
B17 | 0.098 KA relative to UGCAUGU
B18 | 0.118 KA relative to UGCAUGU
B19 | 0.124 KA relative to UGCAUGU
B20 | 0.095 KA relative to UGCAUGU
B21 | 0.13 KA relative to UGCAUGU

Binder | binding signal
B22 | 0.0529 KA relative to UGCAUGU
B23 | 0.0799 KA relative to UGCAUGU
B24 | 0.0746 KA relative to UGCAUGU
B25 | 0.105 KA relative to UGCAUGU
B26 | 0.272 KA relative to UGCAUGU
B27 | 0.121 KA relative to UGCAUGU
B28 | 0.196 KA relative to UGCAUGU
B29 | 0.715 KA relative to UGCAUGU
B30 | 0.0958 KA relative to UGCAUGU
B31 | 0.828 KA relative to UGCAUGU
B32 | 0.141 KA relative to UGCAUGU
B33 | 0.158 KA relative to UGCAUGU
B34 | 0.171 KA relative to UGCAUGU
B35 | 0.19 KA relative to UGCAUGU
B36 | 0.142 KA relative to UGCAUGU
B37 | 0.139 KA relative to UGCAUGU
B38 | 1.03 KA relative to UGCAUGU
B39 | 0.872 KA relative to UGCAUGU
B40 | 0.107 KA relative to UGCAUGU
B41 | 0.176 KA relative to UGCAUGU
B42 | 0.651 KA relative to UGCAUGU
